Experimental data taken from paper PMC7826789 (International Journal of Molecular Sciences, 2021).

System: YSK4

Kinases covered, YSK4:
NC(=O)c1cccnc1COc1cc(-c2ccc(N3CCOCC3)nc2)cc2ncccc12 [BI01125081], Cc1cc(NC(=O)c2cccc(NC(=O)/C=C/CN(C)C)c2)ccc1Nc1nccc(-c2cccnc2)n1 [JNK-IN-7], CC(C)N1CC(=O)N(C)c2cnc(Nc3cccc(S(=O)(=O)CCN4CCOCC4)c3)nc21 [BI00009348], COc1cc2c(cc1OC)C(=C(Nc1ccccc1)c1cccc(CN)c1)C(=O)N2 [BIBF0846CL], CCCc1cc(N2CCCN(C)CC2)nc2sc3c(N)ncnc3c12 [BI00604564]
